# Hits are enriched below; roughly 7.4% of the tested compounds scored in any of these assays.
# SMN2 splice up: qHTS Assay for Enhancers of SMN2 Splice Variant Expression; HEK293 SMN2-luciferase splicing reporter, luminescence, 30-36 h; Potency, µM (titrated, usually from 46.1 µM), for the others: top-dose activity change, positive = activation, hits mostly activators; 210,000 tested, 2.8% active; AID 1458, 2008; also: % of control where 0% means no effect; nearly all actives have a fitted effect of over 55% in size
#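 HEK293 cells carry an SMN2 minigene-luciferase reporter in which exon 7 inclusion puts luciferase in frame. Cells were seeded at 2000 cells/well, attached for 10-12 hours, then exposed to compounds for 30-36 hours at 37C before ONE-Glo luminescence.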
# Rab9 promoter act: qHTS Assay for Rab9 Promoter Activators; Huh7 Rab9 promoter-luciferase reporter, luminescence, 24 h; AID 485297, 2010; 320,000 tested, 2.8% active; Potency, µM (titrated, usually from 9.22 µM), without a hit: at the highest dose activation, negative = inhibition, hits mostly activators; also: % of control where 0% means no effect; nearly all actives have a fitted effect of over 60% in size
#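 Rab9 promoter-driven luciferase in stably transfected Huh7 cells; 1500 cells/well rested 2 h, exposed to compound in DMSO for 24 h at 37 °C, 5% CO2. Luminescence read 10 min after adding luciferase reagent at ambient temperature.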
# FLuc modulator: qHTS profiling assay for firefly luciferase inhibitor/activator using purifed enzyme and Km concentrations of substrates (counterscreen for miR-21 project); purified FLuc, Km substrates, luminescence inhibition; Potency, µM (titrated, usually from 57.5 µM), for the others: at the highest dose activity change, negative = inhibition, actives largely listed as inhibitors; 360,000 tested, 6.9% active; AID 588342, 2011;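 also: plate controls were vehicle for no effect and reference inhibitor for full effect; nearly all actives have a fitted effect of over 55% in size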
# Target sequence (P08659 whole entry, looked up): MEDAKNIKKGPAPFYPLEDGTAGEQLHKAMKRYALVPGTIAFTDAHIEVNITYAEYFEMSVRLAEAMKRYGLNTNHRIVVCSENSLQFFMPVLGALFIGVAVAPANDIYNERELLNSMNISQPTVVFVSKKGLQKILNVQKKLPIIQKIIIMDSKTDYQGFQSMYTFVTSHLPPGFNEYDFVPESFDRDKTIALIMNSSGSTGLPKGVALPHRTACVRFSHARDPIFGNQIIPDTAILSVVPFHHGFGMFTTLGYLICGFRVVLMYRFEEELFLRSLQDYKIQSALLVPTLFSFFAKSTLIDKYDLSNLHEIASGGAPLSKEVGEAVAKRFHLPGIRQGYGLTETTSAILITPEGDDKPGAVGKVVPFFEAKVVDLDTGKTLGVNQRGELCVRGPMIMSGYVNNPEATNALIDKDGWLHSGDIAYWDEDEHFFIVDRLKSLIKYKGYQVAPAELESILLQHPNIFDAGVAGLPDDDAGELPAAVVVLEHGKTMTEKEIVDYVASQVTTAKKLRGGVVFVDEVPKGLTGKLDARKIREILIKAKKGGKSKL
#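 Purified P. pyralis luciferase, 10 nM final, with Km-level 10 uM D-luciferin and 10 uM ATP in 50 mM Tris acetate pH 7.5, 10 mM Mg acetate, 0.01% Tween-20, 0.05% BSA; 6-point qHTS titration about 60 µM downward; luminescence read.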
# ELG1 genotox: qHTS screen for small molecules that induce genotoxicity in human embryonic kidney (HEK293T) cells expressing luciferase-tagged ELG1 | HEK293T ELG1-luciferase reporter, luminescence, 16 h | Potency, µM (titrated, usually from 46 µM), for inactives: at the top dose activity change, positive = activation, actives largely listed as activators | 330,000 tested, 1.3% active | AID 504466, 2011; also: % of control where 0% means no effect; nearly all actives have a fitted effect of over 60% in size
#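 Quantitative HTS format in 1536-well plates. HEK293T ELG1-luciferase reporter cells receive test compound and are incubated 16 hr at 37 °C, 5% CO2; ONE-Glo added, 30 min room temperature, then luminescence read.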
# NPC1 promoter act: qHTS Assay for NPC1 Promoter Activators; Huh7 NPC1 promoter luciferase reporter, 24 h; Potency, µM (titrated, usually from 9.22 µM), without a hit: at the top dose activation, hits mostly activators; 320,000 tested, 2.4% active; AID 485313, 2010; also: % of control where 0% means no effect; nearly all actives have a fitted effect of over 60% in size
#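 In 1536-well qHTS, Huh7 cells harboring an NPC1 promoter–luciferase construct received compound for 24 h; activation was quantified by luminescence following luciferase reagent addition.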
# Numbers without * were called inactive; ? = inconclusive; / = no result shown; ! = a repeat was not active; [ ] = remark or other dose. Calls follow the shape of the dose curve; as a rule, active = well fitted curve in the direction sought with a large enough effect; inconclusive = small, poorly fitted or top-dose-only effect, or another doubt; inactive = no such curve, though single readings can be large; an effect the other way counts as inactive or inconclusive. Potency is read from the fitted curve at half-maximal effect.
SMILES,SMN2 splice up,Rab9 promoter act,FLuc modulator,ELG1 genotox,NPC1 promoter act
CCN(CC)C(=O)Cc1cc(C(=O)O)c2ccccc2n1,/,10%,4%[2.3 µM],0%,2%
Cc1ccccc1NS(=O)(=O)c1nnc(NC(=O)c2ccc(Cl)cc2)s1,/,-8%,2.4µM*!,0%,-9%
Cc1cccc(C(=O)N2c3ccccc3C(=O)OC2c2ccc3c(c2)OCO3)c1 (stereo not given),?,4%,-11%,6%,17%
O=C(O)C(=Cc1ccnc2ccccc12)C(=O)O,-5%[9.22 µM],/,/,/,/
CCOc1ccc(-c2ccc(SCc3ccccn3)nn2)cc1,16%,?,13µM*,-7%,?
COc1ccc(-c2nnc(-c3ccc(F)cc3)o2)cc1,/,1µM*,2.1µM*,3.7µM*,1.3µM*
COc1ccc(CCNC(=O)c2ccc3c(c2)CCN3S(C)(=O)=O)cc1OC,0%,/,-1%,/,/
Cc1cc(-c2ccccc2)nc(N/N=C/c2ccccc2F)n1,/,?,11µM*,3%,?
COc1ccccc1/C=C\C=N\NC(=O)CCn1nnc2ccccc21,10%,-3%,-18%,-3%,8%
COc1ccc(NC(=S)N2CCC(C(O)(c3ccccc3)c3ccccc3)CC2)cc1,10%,1%,1%,-3%,-4%
COc1ccc(Br)cc1CN1C(=O)c2ccccc2C1C(=O)NC1CCCCCC1 (stereo not given),0%,/,-2%,/,/
COc1ccc(NC(=O)c2oc3ccccc3c2NC(=O)C2CC2)cc1OC,/,6%,17µM*,-7%,-1%
Cc1ccc(N/C=C/C(=O)c2ccco2)c(O)c1,/,1.8µM*,0.76µM*,3.7µM*,3.2µM*
CN1CCN(c2ccc(NC(=S)NC(=O)/C=C/c3ccco3)cc2)CC1,/,?,24µM*,?,?
COc1ccccc1-n1cnc2sc(-c3ccccc3)cc2c1=O,-20%,2.8µM*,11µM*,5%,?
CN(C(=O)CSc1ncnc2sc(-c3ccccc3)cc12)C1CCS(=O)(=O)C1 (stereo not given),-47%,9%,17µM*,-6%,-1%
c1ccc(-n2ncc3c(NCc4cccnc4)ncnc32)cc1,38%,?,17µM*,?,?
CCn1cc(/C=C(\NC(=O)c2ccccc2Cl)C(=O)NCCCn2ccnc2)c2ccccc21,0%,/,-10%,/,/
C/C(=N\Nc1nc2ccccc2[nH]1)c1ccc(Cl)s1,-3%,17%,11µM*,2%,?
Cc1ccc(/C=C2\SC(=O)N(CCNC(=O)C3CSC4(C)CCC(=O)N34)C2=O)cc1 (stereo not given),/,8%,19µM*,-1%,7%
Cc1cc(C(=O)Cn2cc([N+](=O)[O-])ccc2=O)c(C)n1CC1CCCO1 (stereo not given),/,12%,-9%,3%,-3%
COc1ccc(-c2nc(-c3ccc(O)cc3O)cs2)cc1OC,?,?,11µM*,?,16%
O=C(COc1ccccc1Br)Nc1ccc2c(c1)OCCCO2,/,1.4µM*,2.1µM*,?,1.3µM*
CC(NC(=O)C1CCN(C(=O)c2ccc(-n3ccc4ccccc43)s2)CC1)c1ccccc1 (stereo not given),/,/,13µM*,/,/
COc1ccc(-c2cc(=O)c3cc(O)ccc3o2)cc1,/,1.6µM*,1.7µM*,5.8µM*,1.4µM*
SMILES,SMN2 splice up,Rab9 promoter act,FLuc modulator,ELG1 genotox,NPC1 promoter act
O=C(COC(=O)c1ccc(Cl)s1)c1cc2ccccc2o1,22%,2%,24µM*,2%,4%
Cc1ccc(NC(=O)C2CCCN(c3ncccn3)C2)cc1C (stereo not given),/,?,17µM*,?,?
O=C(NCc1ccccc1)c1c[nH]c2cc3c(cc2c1=O)OCCO3,13µM*,2.5µM*,2.4µM*,?,3.2µM*
CC1CCC(NC(=O)CNC(=O)c2cccs2)CC1 (stereo not given),/,4µM*,?,?,?
CCc1ccc(C(=O)Cn2ncc(Cl)c(Cl)c2=O)cc1,/,-8%,7.6µM*,12%,-14%
CC1CCN(C(=O)CSc2nnc3c(n2)[nH]c2ccc(F)cc23)CC1,/,-15%,-1%,-10%,-4%
Cc1ccc(CCNC(=O)C(CC(C)C)NS(=O)(=O)c2ccc3c(c2)oc(=O)n3C)cc1 (stereo not given),?,/,1%,/,/
COc1ccc(NC(=O)C(NC(=O)/C=C\c2ccc3c(c2)OCO3)c2ccccc2)cc1 (stereo not given),2µM*,/,0%,/,/
CCCCCCCC/C=C\CCCCCCCCOC[C@H](COP(=O)([O-])OCC[N+](C)(C)C)OC(C)=O,-2%,/,/,/,/
COc1ccc(-n2nc(C(=O)N3CCCCC3)c3c4ccccc4n(C)c3c2=O)cc1Cl,6%,/,0%,/,/
COC(=O)c1ccc2c(c1)NC(=O)CS2,3%,-5%,-2%,-1%,-6%
NC(=O)c1ccccc1-c1noc(-c2ccccc2F)n1,/,?,17µM*,/,?
NC(N)=NCCC[C@H](NC(=O)CC1(CC(=O)N2CCN(C3c4ccccc4NC(=O)c4ccccc43)CC2)CCCC1)C(=O)NCCn1c(=O)n(-c2ccccc2)n(-c2ccccc2)c1=O (stereo not given in full),12%,/,/,/,/
CCOC(=O)C(C)On1c(-c2ccc(Cl)cc2)nc2ccc([N+](=O)[O-])cc21 (stereo not given),-4%,18%,15µM*,12%,29%
CC1(C)CC(=O)c2sc(NC(=O)c3ccccc3)nc2C1,13µM*,0.71µM*,1.9µM*,?,0.45µM*
O=C(NNC1=NS(=O)(=O)c2ccccc21)c1cccc([N+](=O)[O-])c1,/,3%,12µM*,2%,14%
CCN1CCN(c2cc(C)c3cc(NC(=O)c4ccncc4)ccc3n2)CC1,-12%,1%,-2%,-7%,0%
O=C(NCc1ccc(Cl)cc1)c1cc(-c2cccs2)on1,14%,-1%,-1%,-2%,1%
O=C(Nc1cccc(NC(=O)c2ccccc2)n1)c1ccccc1,/,0%,9.5µM*,0%,-1%
CC(C)Cc1cc(C(=O)Nc2sc3c(c2C#N)CCC3)no1,-6%,7%,?,0%,1%
COc1cc(/C=N/NC(=O)CSc2ccccn2)ccc1OC(C)C,/,?,4.3µM*,?,12%
COc1ccc(C(=O)N2CCc3ccccc32)cc1,11µM*,?,?,?,27%
CC(=O)c1ccc(NC(=O)c2nc(-c3ccccc3)n(-c3ccc(C)cc3)n2)cc1,/,/,15µM*,/,/
COc1ccc(CCn2c3c(c(=O)[nH]c2=O)C(NC(=O)c2ccccc2F)(C(F)(F)F)C(=O)N3)cc1OC (stereo not given),-3%,/,5%,/,/
Cc1cc(C)c(OCC(=O)N(Cc2ccc(N(C)C)cc2)Cc2ccco2)c(C)c1,-16%,/,-17%,/,/
CCOc1ccc(CCNC(=O)C(CC)n2nc(C)c3c(C)n(-c4ccccc4)nc3c2=O)cc1 (stereo not given),/,/,2%,/,/
CCCCCCCC[N+](CCCCCCCC)(CCCCCCCC)CCCCCCCC,-62%,/,/,/,/
O=C(Nc1ccccn1)c1sc2cccc(F)c2c1Cl,2.5µM*,?,0.38µM*,?,?
